In PubChem BioAssay AID1159580 (chemical genetic matrix, 2015):
Among all 5,500 compounds or so, about 2,000 (36%) were called active. Another 18% or so got no clear call; they are omitted. Cut-off read from the data, not from the text of the source: active = normalized growth mostly below about 0.91 (no sharp cut-off); inconclusive = no clear call, values can overlap the other calls; inactive = mostly above about 0.92. The list shows a part of the results.

Test: chemical genetic growth profiling, strain panel (AID 1159580);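 note: tested at 20 µM; growth read once vehicle control cultures reached saturation at 30 °C; 1 = growth at the plate median or of vehicle wells; lower values mean less growth of the strain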
Conditions: S. cerevisiae deletion strains, growth OD

Measured: normalized growth

COc1ccc(C(c2ccc(OC)cc2)C(Cl)(Cl)Cl)cc1
active: locus YJL129C, strain trk1, hits give low values 0.847
inactive: locus YAL013W, strain DEP1, hits give low values 1 | locus YAL021C, strain ccr4, hits give low values 0.989 | locus YAL026C, strain drs2, hits give low values 1.01 | locus YAL030W, strain snc1, hits give low values 1.02 | locus YBL061C, strain skt5, hits give low values 1.01 | locus YBR009C, strain hhf1, hits give low values 1.01 | locus YBR021W, strain FUR4, hits give low values 0.974 | locus YBR023C, strain chs3, hits give low values 0.998 | locus YBR171W, strain sec66, hits give low values 1 | locus YBR229C, strain ROT2, hits give low values 0.997 | locus YBR231C, strain swc5, hits give low values 1.01 | locus YBR279W, strain paf1, hits give low values 1.02 | locus YCL011C, strain gbp2, hits give low values 1.02 | locus YCL016C, strain dcc1, hits give low values 1.01 | locus YCL029C, strain bik1, hits give low values 0.981 | locus YCL061C, strain MRC1, hits give low values 1.01 | locus YCL069W, strain vba3, hits give low values 1.02 | locus YCR088W, strain abp1, hits give low values 1.01 | locus YDL005C, strain med2, hits give low values 1.01 | locus YDL035C, strain GPR1, hits give low values 0.999 | locus YDL040C, strain nat1, hits give low values 1.02 | locus YDL074C, strain BRE1, hits give low values 0.986 | locus YDL101C, strain DUN1, hits give low values 0.996 | locus YDL134C, strain PPH21, hits give low values 1 | locus YDL185W, strain tfp1, hits give low values 0.981 | locus YDL192W, strain arf1, hits give low values 0.992 | locus YDR001C, strain nth1, hits give low values 1.01 | locus YDR069C, strain doa4, hits give low values 0.992 | locus YDR101C, strain arx1, hits give low values 0.995 | locus YDR137W, strain rgp1, hits give low values 0.959 | locus YDR150W, strain NUM1, hits give low values 1 | locus YDR159W, strain sac3, hits give low values 0.972 | locus YDR162C, strain NBP2, hits give low values 1.01 | locus YDR195W, strain ref2 1.07 | locus YDR297W, strain sur2, hits give low values 1 | locus YDR318W, strain mcm21, hits give low values 0.996 | locus YDR334W, strain swr1, hits give low values 1.03 | locus YDR335W, strain msn5, hits give low values 1.01 | locus YDR388W, hits give low values 0.988 | locus YDR392W, strain spt3, hits give low values 0.957 | locus YDR502C, strain sam2, hits give low values 0.989 | locus YEL003W, strain gim4, hits give low values 0.994 | locus YEL037C, strain rad23, hits give low values 1.01 | locus YEL061C, strain CIN8 (second series), hits give low values 1.01 | locus YEL061C, strain CIN8, hits give low values 0.995 | locus YER015W, strain faa2, hits give low values 0.984 | locus YER016W, strain bim1, hits give low values 1.02 | locus YER110C, hits give low values 0.984 | locus YER111C, strain swi4, hits give low values 1.01 | locus YER155C, strain BEM2 (second series), hits give low values 1 | locus YER155C, strain BEM2, hits give low values 0.989 | locus YER167W, strain BCK2, hits give low values 0.996 | locus YFR010W, strain ubp6, hits give low values 1.01 | locus YGL078C, strain dbp3, hits give low values 0.991 | locus YGL086W, strain mad1, hits give low values 1.02 | locus YGL167C, strain pmr1, hits give low values 1.01 | locus YGL173C, strain kem1, hits give low values 1 | locus YGL227W, strain vid30, hits give low values 1.01 | locus YGL240W, strain doc1, hits give low values 1.02 | locus YGL248W, strain PDE1, hits give low values 0.987 | locus YGL253W, strain hxk2, hits give low values 0.997 | locus YGR078C, strain PAC10, hits give low values 1.01 | locus YGR135W, strain pre9, hits give low values 0.994 | locus YGR229C, strain SMI1, hits give low values 1 | locus YGR252W, strain gcn5, hits give low values 0.947 | locus YHR013C, strain ard1, hits give low values 0.949 | locus YHR027C, strain rpn1, hits give low values 1 | locus YHR030C, strain SLT2, hits give low values 1 | locus YHR079C, strain IRE1 (second series), hits give low values 0.979 | locus YHR094C, strain hxt1, hits give low values 0.994 | locus YHR129C, strain ARP1, hits give low values 1 | locus YHR142W, strain chs7, hits give low values 0.988 | locus YHR200W, strain rpn10, hits give low values 0.985 | locus YIL066C, strain RNR3, hits give low values 0.977 | locus YIL073C, strain SPO22, hits give low values 0.952 | locus YIL125W, strain kgd1, hits give low values 0.996 | locus YIR030C, strain dcg1, hits give low values 0.998 | locus YJL092W, strain hpr5, hits give low values 1.01 | locus YJL095W, strain BCK1 (second series), hits give low values 1.02 | locus YJL095W, strain BCK1, hits give low values 1.03 | locus YJL115W, strain asf1, hits give low values 1.01 | locus YJL134W, strain LCB3, hits give low values 0.989 | locus YJL154C, strain vps35, hits give low values 1.01 | locus YJL164C, strain tpk1, hits give low values 0.988 | locus YJL166W, strain qcr8, hits give low values 0.992 | locus YJL168C, strain set2, hits give low values 0.989 | locus YJL187C, strain SWE1 (second series), hits give low values 0.997 | locus YJL187C, strain SWE1, hits give low values 1.03
